For five compounds, composite z-score and z-score results are on record in PubChem BioAssay.

The nature of test [1]: anti-His antibody binders, primary screen, artefact control for SMM control protein annotation, biochemical, small-molecule microarray, 635 nm fluorescence (AID 1128).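 Further: score merges feature fluorescence with signal-to-noise for each printed compound spot.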 The note with it: anti-His Alexa647 antibody binding, higher = more signal.
Test [2] has as its system Human papillomavirus type 1a E7 protein (residues 1-88). As to the kind of experiment: HPV1a E7 small-molecule binders, primary screen, biochemical, small-molecule microarray, residues 1-88, 635 nm (AID 1129). The settings on record: small-molecule microarray binding, fluorescence 635 nm; higher = more signal.
Test [3] addresses Focal adhesion kinase 1 (Homo sapiens) (UniProt Q05397). The test is described as follows: small-molecule microarray binders of FAK, primary screen, biochemical, 635/667 nm fluorescence, BSA, DTT (AID 1130).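 Further: composite of spot emission at 667 nm and signal to noise over triplicate slides.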 The note with it: PTK2 binding, 635 nm fluorescence, higher = more signal.
The test system of test [4] is Fibrinogen (Alexa647-labelled). The test is described as follows: fibrinogen binders on compound microarrays, profiling panel, artefact control for SMM control-protein annotation, biochemical, small-molecule microarray, 635/667 nm fluorescence (AID 1131).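 Further: z-score merges 667 nm fluorescence with per-spot signal-to-noise over triplicate slides.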 The settings on record: fibrinogen-A647 binding fluorescence, higher = more signal.
In test [5] the target is Follistatin (Homo sapiens) (UniProt P19883). As to the kind of experiment: follistatin binders on small-molecule microarrays, primary screen, biochemical, small-molecule microarray, 635/667 nm fluorescence (AID 1132). The note with it: FST binding, 635 nm fluorescence, higher = more signal.
Sequence of Follistatin (Homo sapiens) (P19883 whole entry, looked up): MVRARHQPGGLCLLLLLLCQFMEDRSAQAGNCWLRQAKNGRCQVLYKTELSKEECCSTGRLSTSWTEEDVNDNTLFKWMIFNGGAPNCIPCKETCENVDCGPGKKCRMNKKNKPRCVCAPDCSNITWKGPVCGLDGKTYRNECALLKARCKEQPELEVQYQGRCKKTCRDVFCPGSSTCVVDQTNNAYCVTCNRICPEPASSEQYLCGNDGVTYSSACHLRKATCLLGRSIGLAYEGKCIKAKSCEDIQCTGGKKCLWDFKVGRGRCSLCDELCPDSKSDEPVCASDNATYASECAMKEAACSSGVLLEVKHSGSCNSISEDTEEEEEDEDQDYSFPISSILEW
Test [6] has as its target Fibroblast growth factor 2 (Homo sapiens) (UniProt P09038). The test is described as follows: FGF2 binders on small-molecule microarrays, primary screen, biochemical, small-molecule microarray, 635/667 nm fluorescence (AID 1133). The note with it: small-molecule microarray binding, FGF2, fluorescence 635/667; higher = more signal.
The nature of test [7]: mitochondrial membrane potential change in A549 cells, profiling panel, cell-based, JC-1 fluorescence, basal, 24 h, 100 nL (AID 1138).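 Further: A549 lung adenocarcinoma cells under basal conditions with no added stimulus; test concentration not given here.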 The settings on record: higher = more signal.
In the next test the test system is Lefty1. The test is described as follows: Lefty1 binders on small-molecule microarrays, primary screen, biochemical, small-molecule microarray, 635/667 nm fluorescence (AID 1139). The note with it: small-molecule microarray binding, fluorescence 635/667; higher = more signal.
The subject of test [8] is wheat germ agglutinin (Triticum aestivum), Alexa647-labelled. The test is described as follows: wheat germ agglutinin binders on compound microarrays, profiling panel, artefact control for SMM control-protein annotation, biochemical, small-molecule microarray, 635/667 nm fluorescence (AID 1140).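 Further: score merges 667 nm feature emission with signal to noise over triplicate slides.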 The settings on record: WGA-A647 binding, 635 nm fluorescence, higher = more signal.

Test [9] addresses Luciferin 4-monooxygenase (Photinus pyralis) (UniProt P08659). The test is described as follows: firefly luciferase enzyme inhibitors, primary screen, biochemical, luminescence, purified enzyme, 2006 set (AID 1141).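 Further: cell-free assay with purified firefly luciferase at 100 ng per well in PBS; test concentration not given here.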 The note with it: SteadyGlo luminescence, 30 min, higher = more signal, called active from +8 up or from −8 down.
Test [10] relates to Wnt5a (protein binding on small-molecule microarray). As to the kind of experiment: Wnt5a binders on small-molecule microarray, primary screen, biophysical, 635/667 nm fluorescence (AID 1142).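 Further: fluorescence read at 667 nm with signal to noise per printed feature.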 The settings on record: 635 nm fluorescence, higher = more signal.
A short description of test [11]: cell viability in Huh7 cells, primary screen, cytotoxicity control for HCV replication inhibitor project, CellTiter-Glo luminescence, basal, 48 h (AID 1143).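 Further: Huh7 hepatoma cells carrying a hepatitis C replication reporter with no stimulus; test concentration not given here.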 The note with it: Huh7 HCV replicon, higher = more signal, called active from +8 up or from −8 down.
Test [12] in a line: P. aeruginosa biofilm formation inhibitors, primary screen, PAO1 strain, BacTiter-Glo luminescence, LB-PBS (AID 1144). The settings on record: 12 h, higher = more signal.
Test [13] in a line: CREB reporter modulators without forskolin, primary screen, cell-based, PC12, CRE-LacZ reporter, unstimulated (AID 1145). The settings on record: no forskolin, luminescence, 4.5 h, higher = more signal, called active from +8 up or from −8 down.
Test [14] is described as follows: CREB reporter modulators under forskolin, primary screen, cell-based, PC12, CRE-LacZ reporter, forskolin-stimulated (AID 1146).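 Further: PC12 cells with 6xCRE LacZ reporter stimulated by forskolin 10 µM; beta-galactosidase reporter signal reflecting CREB driven transcription.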 The note with it: luminescence, 4.5 h, higher = more signal, called active from +8 up or from −8 down.
In test [15] the target is Streptavidin (Streptomyces avidinii) (UniProt P22629). The test is described as follows: streptavidin binders on small-molecule microarray, primary screen, artefact control for SMM compound annotation, biophysical, 635/667 nm fluorescence (AID 1147).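 Further: signal reflects streptavidin binding to arrayed compounds as a control protein.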 The note with it: streptavidin binding, higher = more signal.
Sequence of Streptavidin (Streptomyces avidinii) (P22629 whole entry, looked up): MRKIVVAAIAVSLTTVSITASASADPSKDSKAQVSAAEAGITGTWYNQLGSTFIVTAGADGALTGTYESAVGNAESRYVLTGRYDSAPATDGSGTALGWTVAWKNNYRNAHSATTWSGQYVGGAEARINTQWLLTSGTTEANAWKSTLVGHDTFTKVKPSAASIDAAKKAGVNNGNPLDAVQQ
Test [16] in a line: small-molecule binders of probe aInhba, primary screen, biochemical, small-molecule microarray, 635/667 nm fluorescence (AID 1148).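 Further: score merges 667nm spot fluorescence with signal-to-noise for antibody binding to printed compounds.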 The settings on record: higher = more signal.
Test [17] addresses Torsin-1A (Homo sapiens) (UniProt O14656). As to the kind of experiment: torsin A binders from cell lysate, primary screen, small-molecule microarray, wild-type, 635/667 nm (AID 1149). The note with it: COS7 hTOR1A-WT lysate, 635 nm fluorescence, higher = more signal.
Test [18] has the same target. The test is described as follows: small-molecule binders of mutant TOR1A in lysate, primary screen, cell lysate, small-molecule microarray, COS7 lysate, 635/667 nm fluorescence (AID 1150).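 Further: score pools 667 nm emission and signal to noise measuring lysate protein binding.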 The settings on record: COS7 hTOR1A mutant lysate, 635 nm fluorescence, higher = more signal.
Test [19] has as its system Sonic hedgehog protein (Shh). The test is described as follows: small-molecule binders of Shh protein, primary screen, biochemical, small-molecule microarray, 635/667 nm fluorescence (AID 1151).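 Further: Shh protein binding to compounds spotted on small-molecule microarray slides; score combines spot fluorescence intensity with signal-to-noise across triplicate slides.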 The note with it: small-molecule microarray binding, 635 nm fluorescence; higher = more signal.

Active and inactive are the calls of the source. Unless noted, how the calls were made is not given here.

Sequence of Luciferin 4-monooxygenase (Photinus pyralis) (P08659 whole entry, looked up): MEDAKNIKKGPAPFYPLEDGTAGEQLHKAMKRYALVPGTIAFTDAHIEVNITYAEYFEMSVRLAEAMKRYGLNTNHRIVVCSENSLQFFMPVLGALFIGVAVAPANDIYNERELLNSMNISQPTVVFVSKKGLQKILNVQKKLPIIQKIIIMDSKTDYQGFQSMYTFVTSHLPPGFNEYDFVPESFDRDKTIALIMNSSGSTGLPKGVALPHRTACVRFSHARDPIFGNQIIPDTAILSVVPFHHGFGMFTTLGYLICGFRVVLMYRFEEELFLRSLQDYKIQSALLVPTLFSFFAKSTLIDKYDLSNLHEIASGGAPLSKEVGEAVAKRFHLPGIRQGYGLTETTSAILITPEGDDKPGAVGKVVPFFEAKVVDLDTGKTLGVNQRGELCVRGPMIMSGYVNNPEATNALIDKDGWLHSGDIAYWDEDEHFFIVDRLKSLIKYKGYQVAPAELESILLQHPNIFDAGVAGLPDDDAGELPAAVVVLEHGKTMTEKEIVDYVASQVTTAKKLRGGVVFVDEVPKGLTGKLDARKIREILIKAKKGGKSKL
Sequence of Focal adhesion kinase 1 (Homo sapiens) (Q05397 whole entry, looked up): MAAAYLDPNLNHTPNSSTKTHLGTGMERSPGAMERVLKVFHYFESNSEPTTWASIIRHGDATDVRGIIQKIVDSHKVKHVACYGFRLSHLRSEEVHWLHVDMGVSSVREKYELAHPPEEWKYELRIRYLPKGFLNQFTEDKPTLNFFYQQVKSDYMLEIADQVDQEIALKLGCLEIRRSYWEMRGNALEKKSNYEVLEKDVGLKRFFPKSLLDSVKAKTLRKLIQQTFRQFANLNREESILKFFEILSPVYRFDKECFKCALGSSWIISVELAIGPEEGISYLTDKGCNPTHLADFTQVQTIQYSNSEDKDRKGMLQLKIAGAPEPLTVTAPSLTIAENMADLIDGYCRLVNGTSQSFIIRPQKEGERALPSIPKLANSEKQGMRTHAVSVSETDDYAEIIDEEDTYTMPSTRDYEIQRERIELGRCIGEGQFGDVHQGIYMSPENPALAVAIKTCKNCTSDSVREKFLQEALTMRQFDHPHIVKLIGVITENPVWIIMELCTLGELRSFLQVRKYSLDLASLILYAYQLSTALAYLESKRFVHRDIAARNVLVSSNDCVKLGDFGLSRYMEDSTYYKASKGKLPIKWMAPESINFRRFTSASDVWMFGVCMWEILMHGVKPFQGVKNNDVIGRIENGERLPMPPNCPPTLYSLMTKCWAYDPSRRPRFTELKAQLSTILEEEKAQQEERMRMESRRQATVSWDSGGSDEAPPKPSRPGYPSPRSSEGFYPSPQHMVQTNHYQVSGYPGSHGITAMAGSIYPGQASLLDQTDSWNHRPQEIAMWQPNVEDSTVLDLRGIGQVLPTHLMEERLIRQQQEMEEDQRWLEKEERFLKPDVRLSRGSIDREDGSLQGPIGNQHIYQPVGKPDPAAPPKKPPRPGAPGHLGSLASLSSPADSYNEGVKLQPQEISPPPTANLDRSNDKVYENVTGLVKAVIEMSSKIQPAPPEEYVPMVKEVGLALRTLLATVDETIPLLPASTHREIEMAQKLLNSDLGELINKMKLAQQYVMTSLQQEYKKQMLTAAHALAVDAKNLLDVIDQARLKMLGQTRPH
Sequence of Fibroblast growth factor 2 (Homo sapiens) (P09038 whole entry, looked up): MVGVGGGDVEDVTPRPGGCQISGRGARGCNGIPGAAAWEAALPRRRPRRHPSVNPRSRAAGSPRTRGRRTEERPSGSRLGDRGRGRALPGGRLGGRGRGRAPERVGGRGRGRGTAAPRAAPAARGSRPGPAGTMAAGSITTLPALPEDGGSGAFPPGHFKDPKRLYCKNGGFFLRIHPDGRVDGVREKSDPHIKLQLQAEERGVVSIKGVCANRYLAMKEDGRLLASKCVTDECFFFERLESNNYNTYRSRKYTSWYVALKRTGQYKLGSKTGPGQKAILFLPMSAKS
Sequence of Torsin-1A (Homo sapiens) (O14656 whole entry, looked up): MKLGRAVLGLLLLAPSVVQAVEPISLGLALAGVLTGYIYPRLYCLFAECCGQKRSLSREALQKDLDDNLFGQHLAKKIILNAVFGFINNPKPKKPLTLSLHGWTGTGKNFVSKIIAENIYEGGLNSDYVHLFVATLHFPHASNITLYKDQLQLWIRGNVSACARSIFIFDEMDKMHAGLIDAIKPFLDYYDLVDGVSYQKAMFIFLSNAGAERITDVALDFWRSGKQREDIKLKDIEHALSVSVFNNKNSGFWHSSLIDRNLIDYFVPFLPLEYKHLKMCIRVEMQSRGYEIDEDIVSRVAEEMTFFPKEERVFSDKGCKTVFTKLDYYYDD

As for `CCCCC(O)C1C=CC2C(=O)N(C)C(=O)C2N1N1CCCCC1` (stereo not given), the composite z-score in test [1] was 1.69; in test [2], 0.678; in [3], 0.367; in [4], 1.03; in test [5], 0.971; in [6] it was -0.331. In addition, the composite z-score amounted to 0.412 in the test with Lefty1; 1.19 in test [8]; 0.0755 in test [10]; 0.0223 in [15]; 0.196 in test [16]; 0.0748 in the test with Torsin-1A (Homo sapiens) [17]. Moreover, the composite z-score with Torsin-1A (Homo sapiens) [18] is 0.845; in [19] it was 0.0629. Besides, the z-score in test [7] was -0.0954; in test [9], 0.452 (inactive); in [11] it was 1.09 (inactive); in test [12] it was 0.382 (inactive); in [13] it was 0.0535 (inactive); in [14], 0.47 (inactive).
For `C=C(C(=O)CC[C@H](OC(C)=O)c1ccccc1OCCO)C(C)C`, the composite z-score was -0.29 in test [1]; -0.936 in test [2]; -0.385 in [3]; -0.262 in test [4]; 1.25 in test [5]; 0.38 in test [6]. Also, the composite z-score is 0.696 in the test on Lefty1; -0.209 in test [8]; -0.138 in test [10]; -0.455 in test [15]; -0.188 in test [16]; 0.229 in the test with Torsin-1A (Homo sapiens) [17]. In addition, the composite z-score in the test with Torsin-1A (Homo sapiens) [18] is -0.752; in test [19], 2.19. The z-score was -1.25 in [7]; 0.168 (inactive) in [9]; -8.56 (active) in [11]; -0.679 (inactive) in test [12]; 9.01 (active) in test [13]; -0.422 (inactive) in [14].
`CCOC(=O)C1=CC[C@H]2C(=O)N(c3ccccc3)C(=O)[C@@H]12`: the composite z-score in [1] stood at 2.18; in [2], 1.32; in test [3] it was 0.291; in [4], 1.04; in test [5], 1.24; in test [6] it was 0.385. The composite z-score was determined as 0.655 in the test with Lefty1; 0.56 in test [8]; 0.125 in test [10]; 0.9 in [15]; 0.19 in [16]; 0.079 in the test with Torsin-1A (Homo sapiens) [17]. The composite z-score with Torsin-1A (Homo sapiens) [18] was 1.08; in [19] it was 0.814. For the same compound, the z-score in [7] was -1.44; in [9], 0.332 (inactive); in [11], -0.321 (inactive); in test [12], 0.96 (inactive); in [13], 0.836 (inactive); in [14], -0.0473 (inactive).
Turning to `C=CCN(Cc1ccccc1)C(=O)C(c1cccs1)N(C(=O)/C=C\C(=O)O)c1ccc(CCOCCO)cc1` (stereo not given), the composite z-score in test [1] is -0.709; in [2], -0.755; in [3] it was -0.618; in test [4] it was -1.23; in test [5], -1.32; in test [6] it was -0.78. The composite z-score with Lefty1 was -1.16; in test [8], -1.01; in [10], -0.913; in test [15], -1.82; in test [16] it was -0.133; in the test with Torsin-1A (Homo sapiens) [17] it was -2.08. Further, the composite z-score was -2.48 with Torsin-1A (Homo sapiens) [18] and -0.595 in test [19]. Further, the z-score in [7] was 1.37; in [9], -3.88 (inactive); in test [11], -0.0564 (inactive); in test [12], -1.75 (inactive); in test [13], -0.0737 (inactive); in test [14], -0.771 (inactive).
As to `CC(=CC1CCCCC1)[C@@H](NC(=O)c1cccnc1)c1ccc(-c2ccccc2)cc1`, the composite z-score in test [1] is 0.219; in test [2], 0.242; in test [3], -0.0341; in [4], 0.0017; in test [5], -0.0317; in test [6], -0.741. Further, the composite z-score in the test with Lefty1 was -0.496; in test [8], 0.495; in [10], -0.444; in test [15] it was 0.0816; in test [16] it was -0.0986; with Torsin-1A (Homo sapiens) [17] it was -0.77. The composite z-score in the test with Torsin-1A (Homo sapiens) [18] is -0.278; in test [19] it was -0.683. The z-score in test [7] was -0.637; in [9], 0.722 (inactive); in test [11], -2.65 (inactive); in test [12], 0.477 (inactive); in test [13], 1.34 (inactive); in test [14] it was 1.24 (inactive).
